Results reported in PubChem BioAssay.

Target: Left-right determination factor 2 (Homo sapiens) (UniProt O00292)
Experiment: LEFTY2 binders on small-molecule microarrays, primary screen, biochemical, small-molecule microarray, 635 nm fluorescence scan (AID 1110)
Conditions: LEFTY2 binding, higher = more signal

Chain of Left-right determination factor 2 (Homo sapiens) (O00292 whole entry, looked up): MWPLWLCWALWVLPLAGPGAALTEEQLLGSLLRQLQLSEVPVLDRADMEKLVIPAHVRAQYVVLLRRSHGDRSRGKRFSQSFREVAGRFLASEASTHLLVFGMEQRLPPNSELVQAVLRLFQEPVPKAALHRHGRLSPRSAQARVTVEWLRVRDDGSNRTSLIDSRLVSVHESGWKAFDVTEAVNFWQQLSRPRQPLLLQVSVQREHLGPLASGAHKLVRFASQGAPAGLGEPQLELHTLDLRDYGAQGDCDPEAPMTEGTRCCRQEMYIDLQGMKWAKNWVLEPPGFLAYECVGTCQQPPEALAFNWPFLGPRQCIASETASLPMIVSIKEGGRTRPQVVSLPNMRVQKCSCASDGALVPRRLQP

Compound | composite z-score
O=C1C[C@@H](O)[C@@H](O)[C@@H]2[C@@H]3C(=O)N(c4ccc(F)cc4F)C(=O)[C@@H]3CC[C@H]12 | 0.681
Cc1cc(C)c(-c2cc([C@H](C)ON=C[C@@H](C)[C@H](OCc3ccccc3)C(C)C)on2)c(C)c1 | -0.0341
CCN1C(=O)[C@H]2[C@H]3[C@H](O)[C@H](O)CC(=NOCC=C(C)CCC=C(C)C)[C@@H]3CC[C@H]2C1=O | 1.29
CC(CCC(=O)OC[C@H]1O[C@H](C#Cc2ccccc2)C=C[C@@H]1Oc1ccc(C)cc1)=NOC[C@@H](C)[C@H](OCc1ccccc1)C(C)C | -0.502
CCOC(=O)CCN1C(=O)[C@H]2[C@H]3[C@H](O)[C@H](O)CC(=NO[C@@H]4O[C@H](CO)[C@@H](O)[C@H](O)[C@H]4O)[C@H]3CC[C@H]2C1=O | 0.523
CC1(C)O[C@H]2OC([C@H](O)CON3C(=O)c4ccccc4C3=O)[C@H](O)[C@H]2O1 (stereo partly specified) | 0.244
CC(CCN1CCc2nc(-c3ccccc3)c(-c3ccccc3)cc2C1)=NO[C@H](C)c1cn([C@H](CO)Cc2ccccc2)nn1 | 0.332
CON=C(C)CCN1CCCc2nc(C)c(C)cc21 | 0.685
CC(=O)OC[C@H]1O[C@@H](ON=C(C)CCC(=O)OC[C@H]2O[C@H](C#Cc3ccccc3)C=C[C@@H]2Oc2ccc(C)cc2)[C@H](OC(C)=O)[C@@H](OC(C)=O)[C@@H]1OC(C)=O | 0.713
CCN1C(=O)[C@H]2[C@H]3[C@H](O)[C@H](O)CC(=NO[C@H](C)c4cn([C@H](CO)Cc5ccccc5)nn4)[C@@H]3CC[C@H]2C1=O | 0.741
CC(=O)OC[C@H]1O[C@@H](ON=C(C)C)[C@H](OC(C)=O)[C@@H](OC(C)=O)[C@@H]1OC(C)=O | 0.207
CC(C)CON=C1C[C@@H](O)[C@@H](O)[C@@H]2[C@@H]3C(=O)N(c4ccc(F)cc4F)C(=O)[C@@H]3CC[C@@H]12 | 0.339
C=C(C)C(=O)OC[C@H]1CN2[C@@H](CC[C@@H](C)[C@@H]2c2ccc(Br)cc2)C(=O)O1 | 0.373
CC(CCN1CCCc2nc(C)c(C)cc21)=NOC[C@@H](O)COCc1ccco1 | 1.73
O=C1C=C[C@@H](O)[C@@H]2[C@@H]3C(=O)N(Cc4ccc5c(c4)OCO5)C(=O)[C@@H]3CC[C@@H]12 | 0.57
CC(C)(C)N1C(=O)[C@H]2[C@H]3[C@H](O)[C@H](O)CC(=NOC[C@@H](O)COCc4ccco4)[C@@H]3CC[C@H]2C1=O | 0.0349
C=CC[C@@H]1C=CC(ON=C(C)C)[C@@H](CO)O1 (stereo partly specified) | 0.0335
CCC1=NOC(CCC2CC(OC(=O)NCc3cccc4c3OCO4)CC3(CCCC(COC(=O)NCCc4ccc(Cl)cc4)O3)O2)C1 (stereo unspecified) | 0.304

Compound | composite z-score
C#CCCCON=C1C[C@@H](O)[C@@H](O)[C@@H]2[C@@H]3C(=O)N(C4CCCCC4)C(=O)[C@@H]3CC[C@@H]12 | 0.321
CC(=O)OC[C@H]1O[C@H](CC=NOC[C@@H](O)COCc2ccco2)C=C[C@@H]1OC(C)=O | 0.898
CC(C)=NOC(C)CN1CCCc2nc(C)c(C)cc21 (stereo unspecified) | 0.75
CCOC(=O)[C@H](Cc1ccccc1)NC(=O)CCC1CC(OC(=O)NCc2cccc3ccccc23)CC2(CCCC(COC(=O)NCC3CCCCC3)O2)O1 (stereo partly specified) | 0.643
O=C1C[C@H](c2ccccc2)[C@H](c2ccc(Br)cc2)O1 | 0.603
COC(=O)[C@H](C)NC(=O)CCC1CC(OC(=O)NCCc2ccc(F)cc2)CC2(CCCC(COC(=O)NCC3CCCCC3)O2)O1 (stereo partly specified) | 0.573
CN1CCc2nc(-c3ccccc3)c(-c3ccccc3)cc2C1 | 0.47
CC#CCOCCC=C1c2ccccc2[C@@H](OC)[C@@H]1C | 0.0778
C#CCCCON=C1C[C@@H](O)[C@@H](O)[C@@H]2[C@@H]3C(=O)N(C[C@@H]4CCCO4)C(=O)[C@@H]3CC[C@H]12 | 0.397
O=C1[C@H]2[C@H]3[C@H](O)[C@H](O)CC(=NO[C@@H]4O[C@H](CO)[C@@H](O)[C@H](O)[C@H]4O)[C@H]3CC[C@H]2C(=O)N1c1ccc(F)cc1F | 0.382
CCCNC(=O)OC[C@H]1O[C@H](CCON=C2C[C@@H](O)[C@@H](O)[C@@H]3[C@@H]4C(=O)N(CC)C(=O)[C@@H]4CC[C@@H]23)C=C[C@@H]1Oc1ccc(OC)cc1 | 0.928
CC(C)=CCCC(C)=CCON=C1C[C@@H](O)[C@@H](O)[C@@H]2[C@@H]3C(=O)N(c4cccc(Oc5ccccc5)c4)C(=O)[C@@H]3CC[C@H]12 | 0.323
COc1ccc(OC[C@@H](CO)OC)cc1 | 0.178
COc1ccc(OC[C@H]2CN3[C@@H](CC[C@@H](C)[C@@H]3c3ccc(Br)cc3)C(=O)O2)cc1 | 0.579
Cc1ccc(S(=O)(=O)N[C@@H]2COC(=O)CC=C[C@@H](C)[C@H](NS(=O)(=O)c3ccc(C)cc3)COC(=O)[C@H](C)NC(=O)CC=C[C@H]2C)cc1 | 0.846
CC(C)CON=C1C[C@@H](O)[C@@H](O)[C@@H]2[C@@H]3C(=O)N(C(C)(C)C)C(=O)[C@@H]3CC[C@@H]12 | 1.1
CCOC(=O)CCN1C(=O)[C@H]2[C@H]3[C@H](O)[C@H](O)CC(=O)[C@@H]3CC[C@H]2C1=O | 0.657
CCOC(=O)[C@H](CC(C)C)NC(=O)CCC1CC(OC(=O)NCc2ccc3c(c2)OCO3)CC2(CCCC(COC(=O)NCCC(C)C)O2)O1 (stereo partly specified) | 0.0162
